Only some compounds are listed: those with a hit (about 5.7% of all), similar ones and a draw of the others.
ATXN viability = Viability Counterscreen for Primary qHTS for Inhibitors of ATXN expression; 400,000 compounds, 0.49% hits; Potency, µM (series often up to 56.7 µM), hits mostly cytotoxic; S2 cells (HEK-293 line with an ATXN2-luciferase reporter) viability, CellTiter-Fluor protease fluorescence, 24 h; further: nearly all actives have a fitted effect of over 40% in size
ATXN2 expr inh = Primary qHTS for Inhibitors of ATXN expression; Potency, µM (top dose mostly 57 µM), hits mostly inhibitors; 360,000 compounds, 0.72% hits; HEK-293 ATXN2-luciferase reporter, luminescence, 24 h; further: nearly all actives have a fitted effect of over 55% in size
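ATXN2-luciferase reporter cells (luciferase flanked by upstream and downstream ATXN2 gene portions) were treated 24 h at 37 °C with compounds at up to 57 uM. SteadyGlo luminescence gave expression; GF-AFC fluorescence gave viability.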
HepG2 viability = qHTS for Inhibitors of TGF-b: Cytotox Counterscreen; HepG2 CAGA-GFP viability, ATP luminescence, 18 h; Potency, µM (series often up to 46.1 µM), most hits filed as cytotoxic; 410,000 compounds, 0.76% hits
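HepG2 CAGA-GFP cells (1000/well, DMEM with 1% FBS) received compound, then TGF-beta at 500 pg/mL final, and were incubated 18 hours at 37 degrees C. Viability was read by CellTiter-Glo luminescence. Media-only wells were set as complete cell-killing and DMSO as no toxicity.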
TGFb SMAD3 inh = qHTS for Inhibitors of TGF-b. Potency, µM (top dose mostly 46.1 µM), usual class: inhibitors. AID 588855, 2011. HepG2 CAGA-GFP TGF-b/SMAD3 reporter, GFP fluorescence, 18 h; TGF-beta stimulated, 500 pg/mL final. 410,000 compounds, 1.2% hits; further: nearly all actives have a fitted effect of over 65% in size
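Smad-responsive CAGA-GFP expression was quantified in HEPG2 cells exposed to compounds and 500 pg/mL final TGF-beta for 18 h at 37 degrees C; unstimulated wells defined full inhibition.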
IL1B secr inh = qHTS for Inhibitors of Inflammasome Signaling: IL-1-beta AlphaLISA Primary Screen. THP-1 LPS/ATP IL-1B secretion, AlphaLISA, 16 h; stronger effect = lower value. activity change, % at 57.5 µM. 360,000 compounds, 4.7% hits; in the data active means activity change below about -50%; inconclusive means mostly about -30% to -49%
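Secreted IL-1B measured by AlphaLISA bead assay after 16 h compound exposure of THP-1 cells; compounds (final up to 57.5 uM) added 1 h before LPS (250 ng/mL) and ATP (1.25 mM) stimulation; lower signal means less secretion.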
Numbers stand for hits; 0 = inactive; ? = inconclusive; - = no result given; ! = repeats disagree; [ ] = dose if it differs, or a comment. Unless noted, the call rests on the fitted dose curve; in most records, active means well fitted curve in the direction sought with a large enough effect; inconclusive means small, poorly fitted or top-dose-only effect, or another doubt; inactive means no such curve, though single readings can be large; an effect the other way counts as inactive or inconclusive.

SMILES	ATXN viability	ATXN2 expr inh	HepG2 viability	TGFb SMAD3 inh	IL1B secr inh
COC(=O)CC1C(=O)NCCN1C(=O)CN1Cc2ccccc2OC(c2ccccc2)C1 (stereo unspecified)	0	-	-	-	-
C=C(C)c1cccc(C(C)(C)NC(=O)Nc2ccc(C)cn2)c1	0	0	0	?	0
O=C(COC(=O)c1ccc(N2CCOCC2)c([N+](=O)[O-])c1)Nc1ccc2c(c1)OCO2	?	0	0	0	0
CC(C)N(CC(=O)Nc1ccc(Cl)cc1C(F)(F)F)C(=O)CCl	?	19µM	0	?	-115
N#C/C(=C\c1ccccn1)c1nc2ccccc2s1	?	?	0	0	-85
COc1ccc(-n2nnnc2SCC(=O)c2ccc3c(c2)OCCO3)cc1	0	0	0	0	0
Cc1ccc(/C=C2\SC(=S)N(NS(=O)(=O)c3ccc(C)cc3)C2=O)cc1	?	-	0	0	0
COc1ccccc1/C=N/NC(=O)CC(=O)NCc1ccccc1	0	0[11.3 µM]	0	0	-51
O=C(NC1CCN(S(=O)(=O)c2ccc(F)cc2)CC1)c1ccc(F)cc1	?	0	0	0	-54
COC(=O)COc1ccc(/C=N/NC(=O)CN(c2ccccc2OC)S(=O)(=O)c2ccccc2)cc1	?	?	0	0	-96.4
COc1ccc(N2CCN(CCCNC(=O)c3ccc4nc(CCc5ccccc5)oc4c3)CC2)cc1	-	-	0	0	-
N#C/C(=C\c1cc2c(cc1Br)OCO2)C(=O)NCC1CCCO1 (stereo unspecified)	0	0	0	0	-77
N#Cc1ccc(-c2ccc(OCC(O)Cn3nnc4ccccc43)cc2)cc1 (stereo unspecified)	0	0	0	0	-59
CCOC(=O)c1ccc(NC(=O)CCc2c(C)n(CC)c3cc(-c4ccccc4OC)nn3c2=O)cc1	?	0	0	0	-
COC(=O)c1c(OCc2cccnc2)cc(=O)n2c1CCN(C(=O)c1c3c(nn1C)CCCC3)CC2	0	-	-	-	-
CCC(Sc1nc(=O)cc(N)n1-c1cccc(C)c1)C(=O)Nc1cc(C)on1 (stereo unspecified)	0	0	0	3.5µM	0
CN(C)CCNC(=O)c1cccc2nc3c(ccc4ccccc43)nc12	?	0	0	?	-101
COc1ccc(-c2nn(C)c3sc(C(=O)Nc4cccc(F)c4)cc23)cc1OC	0	?	0	0	-
CSc1cccc(NC(=S)N2CCC(N(C)C3CCCCC3)CC2)c1	0	0	0	0	0
COc1cc(CN2CCN(C(O)(c3ccccc3)c3ccccc3)CC2)cc(OC)c1OC	0	0	0	0	-69
CCc1nn2c(=O)cc(COC(=O)c3cccc(NC(=O)c4ccccc4C)c3)nc2s1	-	-	0	0	-
COc1ccc([C@H]2CC(=O)C=C(c3ccc(C(F)(F)F)c(C(F)(F)F)c3)C2)cc1OC	0	0	0	0	-77.8
COc1cccc(NC(=O)CSc2nc3ccc(NC(=O)c4ccco4)cc3s2)c1	-	?	0	?	-
CC1=CC(C)(C)Nc2ccc(C)cc21	0	0	0	0	0
Cc1cccc(COC[C@H](Cc2ccccc2)N2CCN(C(=O)c3ccc(C(F)(F)F)cc3)CCC2=O)c1	?	?	-	-	-66.6
SMILES	ATXN viability	ATXN2 expr inh	HepG2 viability	TGFb SMAD3 inh	IL1B secr inh
Cc1ccc2[nH]c(=O)c(C3C(C#N)=C(N)Oc4c3ccc3cccnc43)cc2c1 (stereo unspecified)	-	?	0	10µM	?
CCN(CC)CCNc1ncnc2c1sc1nc(N3CCCC3)c3c(c12)CC(C)(C)OC3	0	0	0	?	-75
COc1ccc(-c2cc(C(F)(F)F)nc(SCCC(=O)Nc3cccc(O)c3)n2)cc1	?	?	0	?	-
Cc1ccc(OCC(O)CN2CCC(Cc3ccccc3)CC2)c(C)c1 (stereo unspecified)	0	?	0	?	-54
O=C(Cn1ccccc1=O)c1ccc(Cl)cc1	0	-	0	0	0
COc1cc(CN(C(=O)COc2ccccc2)c2ccccn2)cc(OC)c1OC	0	0	0	0	-
CCN(C(=O)c1cn(-c2ccc(OC)cc2)c(=O)c2ccccc12)c1cccc(Cl)c1	-	-	0	15.8µM	-
Cc1noc(C)c1S(=O)(=O)N(CC(=O)NC(C)c1ccccc1)c1ccc(C(C)C)cc1 (stereo unspecified)	0	0	0	?	-53
OC(CNC1CCCC1)COCCOc1ccc(Br)cc1 (stereo unspecified)	0	0	0	0	-65.6
c1ccc2c(N3CCCCC3)nc(N3CCOCC3)nc2c1	0	0[11.3 µM]	0	0	0
OCCNc1ncnc2c1sc1nc(N3CCOCC3)c3c(c12)CCC3	0	0	0	0	-53
Cc1[nH]c2ccccc2c1C(=O)COC(=O)c1ccccc1SCC(=O)N1CCCC1	-	-	0	0	-
CSc1nc2ccc(NC(=O)c3c(-c4ccccc4)noc3C)cc2s1	0	0	0	0	-65
CCCc1nnc(NC(=O)c2nc(S(=O)(=O)Cc3ccc(C)cc3)ncc2Cl)s1	-	?	0	?	-96
Cc1ccc(-c2nnc3ccc(SCC(=O)N4CCCc5ccccc54)nn23)cc1	8.9µM	?	0	0	0
COc1ccc(/C=N/NC(=O)c2nc(-c3ccccc3)cc(-c3ccccc3)n2)cc1	0	0	0	0	-80
Cc1ccc(NC(=O)C2CCCN2S(=O)(=O)c2cccc3nsnc23)cc1Cl (stereo unspecified)	?	0	0	?	-
Cc1oc(C(C)(C)C)cc1-c1cc(NC(=O)c2ccc([N+](=O)[O-])cc2)n[nH]1	0	0	0	0	-63
Cc1ccc(-n2cc(CN3CCCN(C=O)CC3)c(-c3ccc(F)cc3)n2)cc1	0	0	0	0	?
N#Cc1nc(COc2ccccc2F)oc1NCCc1ccccc1	0	0	0	0	-77
COc1ccc2c(c1)c1c(c(=O)n(-c3ccc(F)c(Cl)c3)c(=O)n1Cc1ccccc1C)n2C	0	0	0	0	-
Cc1ccc(S(=O)(=O)n2ccc3c(OCCOCCSCC(NC(=O)OC(C)(C)C)C(=O)O)cccc32)cc1 (stereo unspecified)	0	0	0	?	0
Cc1ccc(-n2cc(C(=O)OCc3ccc(Cl)cc3)c3ccccc3c2=O)cc1	-	-	0	0	-
Cc1cnc(-n2ncc(C(=O)NCCc3ccccn3)c2C)nc1-c1ccc(F)cc1	0	-	-	-	-
COc1ccc2cc3c(N)c(C(=O)NCc4ccco4)sc3nc2c1	0	0	0	0	-63
COc1ccc(/C=C(\NC(=O)c2ccccc2)C(=O)NC2CCCCC2)cc1	-	-	0	0	-
CCN(CC)S(=O)(=O)c1ccc(N/N=C(\C)c2ccc(OC)cc2O)nc1	0	-	0	8.91µM	0
COc1cccc(-c2ccc(O)c(CNCc3cccc(OC)c3OC)c2)n1	0	-	-	-	-
O=C(NCc1ccco1)c1ccc(Cn2c(SCc3ccccc3F)nc3cccnc32)cc1	-	-	0	12.6µM	-
